The subject of the test is Plasmodium falciparum. The experiment in a line: Calibr Malaria Delayed Death Assay SOP. Format: functional, organism-based. Also on record: scale not given: in the data most compounds retested in dose-response had high values. The conditions noted are these: concentration 4.99e-06 (unit not given; other assays of the set use mol/L).

Several values for one entry are separate records, joined by “and”; a condition that tells them apart may be missing. Equal values may be shown once. The whole screen tested about 38,000 compounds, of which about 1,200 (3.2%) showed an effect of 50% or more. The median lay at about -58%. For the sample, strong results were picked, then their nearest neighbours and some compounds at random.

As to `Cc1nc(CCC(=O)NCC(N)=O)cc(C2CCNCC2)n1`, the “Percent Effect” value is on record as -86.52%.
The same measure, in the same setting: the same measure for `Cc1nn(C)c(C)c1CN1CCNCC1`: -151.9%; for `CC(C)(N)CNS(=O)(=O)Cc1cccc2cccnc12.Cl`: -113.8%; for `CN1CCO[C@@H]2CN(S(=O)(=O)c3ccccc3)CC[C@@H]2C1.O=C(O)C(F)(F)F`: 31.75%.
`CCOc1ccc(CNC(=O)N2CCCC(CO)C2)cc1F` (stereo not drawn): the “Percent Effect” value is on record as -13.27%.
As to `Fc1ccc(CC2CCN(Cc3cscn3)CC2)cc1`, the “Percent Effect” value was found to be 50.2%.
Still for that read-out and setting: the value for `CC(=O)N(C)Cc1ccccc1NC(=O)c1ccccc1C` was -129.3%; that for `O=C(O)C(F)(F)F.O=C(c1ccco1)N1C[C@H]2CCCN(Cc3ccc(F)cc3)[C@H]2C1` was -36.52%.
Still for that read-out and setting: the value for `O=C(c1cnccn1)N1CCC2(CCCN(Cc3ccoc3)C2)C1` (stereo not drawn) was -97.37%; that for `Cn1ccnc1C(=O)N[C@@H]1CN(Cc2ccc(F)cc2)[C@@H]2CCCO[C@@H]21.O=C(O)C(F)(F)F` was -85.57%.
On to `Cn1[nH]c(Br)c2/c(=N\CCN)ncnc1-2`, for which the “Percent Effect” value is -80.01%.
On to `FC1(F)CCN(c2ccccc2)CC12CCN(c1ncccn1)C2` (stereo not drawn), for which the “Percent Effect” value amounted to -152.8%.
For `C1CCC(c2nc3c(c(N4CCN5CCCC5C4)n2)CCNCC3)C1` (stereo not drawn), the “Percent Effect” value was 77.28%.
`CCc1nc(C(=O)N2CCN(C)c3ccccc32)c[nH]1`: the “Percent Effect” value worked out at -108.8%.
The same measure, in the same setting: the same measure for `CN1CCN(C[C@H]2OC[C@@H]3CCN(Cc4ccsc4)C[C@@H]32)CC1`: 77.67%; for `c1cc(N2CCSCC2)ccc1CNc1cncc2nnnn12`: -124.6%.
On the same count and under the same terms, the value for `c1ccc(C2CN(C3CC3)CC3(CCN(Cc4ncc[nH]4)CC3)C2)cc1` (stereo not drawn) was 35.37%; that for `CSCCC(NC(=O)c1nc(SC)ncc1Cl)C(=O)O` (stereo not drawn) was -13.47%.
Consider `COC(=O)CN1CCN(c2nc3c(s2)c(C)nn3C)C(C)C1=O` (stereo not drawn), for which the “Percent Effect” value is recorded as -95.69%.
On the same count and under the same terms, the same measure for `O=C(CCn1ccc2cc(Br)ccc21)NC[C@@H]1CCCN2CCCC[C@H]12`: 65.78%; for `CC(C)N1C[C@@H](CO)[C@H](c2ccccc2)S1(=O)=O`: -2.146%; for `Cc1cc(NC(=O)NCC2(O)CCCC2)ccn1`: -130.9%.
On the same count and under the same terms, the same measure for `O=C(NC[C@H]1CCCC[C@H]1O)c1cccc2[nH]c(-c3cccs3)nc12`: -57.07%.
Consider `CC(=O)N(C)c1nc(CN2CCCC2c2cnn(C)c2)cs1` (stereo not drawn), for which the “Percent Effect” value amounted to -87.18%.
As for `Cc1cc(C(=O)Nc2cnn(CC(F)(F)F)c2)nc(N2CCOCC2)n1`, the “Percent Effect” value is -108.9%.
Same read-out and setting: the value for `N[C@H]1CN(Cc2cnc(N3CCCC3)nc2)C[C@@H]1C1CC1` was -9.289%.
`COc1cccc(CN2CCCCCC2c2sccc2C)c1O` (stereo not drawn): the “Percent Effect” value is -12.07%.
`FC(F)(F)c1cc(-c2cccs2)nc(N2CCN3CCCC3C2)n1` (stereo not drawn): the “Percent Effect” value is reported as -49.64%.
On the same count and under the same terms, the value for `c1ccc2sc(N3CCC4(CCCN4Cc4ncc[nH]4)CC3)nc2c1` was 19.28%; that for `COCCNC(=O)N1CCCCC1CNC(=O)Nc1ccccc1` (stereo not drawn) was -90.53%; that for `COCC(O)CN(C)c1ccnc2cc(F)ccc12` (stereo not drawn) was -53.9%.
For `Cc1cc(CN2CCOC(CNc3cccnn3)C2)no1` (stereo not drawn), the “Percent Effect” value is given as -113%.
The same measure, in the same setting: the value for `COc1ccc(F)cc1CN1CCC(O)(CN2CCCCC2)C1` (stereo not drawn) was 69.8%.
For `O=C(Nc1cnn(Cc2ccc(F)cc2Cl)c1)C1CC1`, the “Percent Effect” value is on record as -1.724%.
Still for that read-out and setting: the value for `COc1ncccc1NC(=O)NC(C)c1nncn1C` (stereo not drawn) was -34.42%; that for `NCC(c1ccccc1)N1CCc2sccc2C1` (stereo not drawn) was 56.94%; that for `CN(Cc1cccnc1)[C@@H]1CN(Cc2ccccn2)[C@@H]2CCCO[C@H]12` was 50.75%.
The same measure, in the same setting: the value for `Cc1cc(N2CCC(N(C)C(=O)c3cccs3)CC2)nc(C)n1` was -45.9%; that for `O=C1CCCN1CCC1CCN(C2CCCNC2)CC1` (stereo not drawn) was -108.9%; that for `CC(C)Oc1ccc(CNC(=O)c2cc(C(N)=O)cs2)cc1F` was -80.32%.
Same read-out and setting: the value for `Clc1ccc(CN2CCC(C3CCN(Cc4cccnc4)CC3)C2)cc1` (stereo not drawn) was 62.84%.
In the case of `Cc1nc(CN2CCCC(NCc3ccc4ccccc4c3)C2)no1` (stereo not drawn), the “Percent Effect” value is recorded as -12.45%.
On the same count and under the same terms, the value for `Cc1nn(C)c(C)c1S(=O)(=O)NCC1(C(N)=O)CCOCC1` was -35.42%.
Same read-out and setting: the value for `CC(C)OCc1noc(C2CCCOC2)n1` (stereo not drawn) was -85.93%; that for `Fc1ccccc1OCCN1CCCCC1Cn1cncn1` (stereo not drawn) was -107.8%.
On the same count and under the same terms, the value for `COCCN1CCN(CCCS(=O)(=O)c2ccccc2)CC1C` (stereo not drawn) was -125.8%.
In the case of `CCn1c(CN(C)Cc2cnc(C)s2)nc2cc(F)ccc21`, the “Percent Effect” value was -16.92%.
Still for that read-out and setting: the same measure for `Cc1ncc(CN2CCOCC2)c2cc(C(=O)c3ccc(Br)cc3)oc12.Cl`: -6.646%.
Take `CCOCCN1CCN(CCc2ccc3c(c2)CCO3)CC1`: the “Percent Effect” value was -44.63%.
With `N#Cc1ccc(N2CCC3(CCC(=O)N3Cc3ccncc3)CC2)nc1.O=C(O)C(F)(F)F.O=C(O)C(F)(F)F`, the “Percent Effect” value is -114.1%.
As to `Cc1noc(C)c1CN1C[C@@H]2C[C@@H](C)O[C@@H]2C1.O=C(O)C(F)(F)F`, the “Percent Effect” value is recorded as -81.78%.
Turning to `Fc1ccc(CN2CCCC3(CCN(Cc4ncc[nH]4)C3)C2)cc1F` (stereo not drawn), the “Percent Effect” value is 59.25%.
The same measure, in the same setting: the same measure for `Cc1nc(C)c(C)c(N2CCC3(CCN(C)C3)C2)n1` (stereo not drawn): 18.67%; for `Fc1ccc(C2(CNC3=NCCCN3)CCC2)cc1.I`: -5.202%; for `CN(C)CCN1CCC(NC2CSCCc3ccccc32)CC1` (stereo not drawn): 75.4%.
Turning to `CCOc1cc(C(=O)N2CCCC(c3noc(CC)n3)C2)ccn1` (stereo not drawn), the “Percent Effect” value was -108.4%.
On to `COCCC1CCCCN1C(=O)c1coc(COc2ccccc2F)n1` (stereo not drawn), for which the “Percent Effect” value (4.99 µM) is -24.51% and -14.95%.
For the molecule `CN(C)C(=O)CN1CCOCC2(CCN(c3ncc(F)cn3)CC2)C1.O=C(O)C(F)(F)F`, the “Percent Effect” value is recorded as -87.82%.
`CCc1ccsc1C(=O)N1CCCN(Cc2cnn(CC)c2)CC1`: the “Percent Effect” value is -131.2%.
Still for that read-out and setting: the same measure for `CCc1nc(N2CCC3(CCC(=O)N(Cc4ccncc4)C3)CC2)no1`: -12.44%; for `COc1cccc(C2CCCN2C(=O)NCCCn2cccn2)c1` (stereo not drawn): -100.5%; for `O=C(NCCN1CCOCC1)C1=NOC2(CCN(Cc3nccs3)C2)C1` (stereo not drawn): -143.8%.
Take `COCc1noc(Cn2c(C3CC3)nc3ccccc32)n1`: the “Percent Effect” value is given as -91.38%.
Still for that read-out and setting: the value for `O=C(O)C(F)(F)F.O=C(O)C(F)(F)F.c1cncc(-c2ccc3c(c2)CCC32CCN(Cc3nccs3)CC2)c1` was 47.52%.
On the same count and under the same terms, the value for `CN1CCCCc2c1nc1c(c2N)CCCC1` was 64.21%.
Take `N#CC1(C(=O)N2CCOC(c3ccc(F)cc3)C2)CCCC1` (stereo not drawn): the “Percent Effect” value is -26.56%.
On the same count and under the same terms, the same measure for `CCN1CCN(c2ccc(F)cc2C(C)NCc2ccncc2)CC1` (stereo not drawn): 71.8%; for `COc1ccc(C(=O)C2CCCN(CCc3ccccc3)C2)c(OC)c1` (stereo not drawn): 71.36%.

The values above are taken from ChEMBL document CHEMBL3988442, “University of Dundee, Small-Polar-MMV Screening Library” (2021).
